This is a sample that favours compounds with a hit; in the whole collection about 10% have one here.
G9a block – G9a (human) methyltransferase inhibition | G9a H3K9 monomethylation, AlphaScreen, 2 h | Potency, µM (top dose mostly 102 µM), for inactives: at the top dose activity, negative = inhibition, most hits filed as inhibitors | hit rate 8.8% among 350,000; note: potency is the fitted concentration of half-maximal effect; % is set by controls: 0 for no effect and ±100 for the full control effect; nearly all actives have a fitted effect of over 75% in size
Target sequence (Q96KQ7 913-1193 limits assumed): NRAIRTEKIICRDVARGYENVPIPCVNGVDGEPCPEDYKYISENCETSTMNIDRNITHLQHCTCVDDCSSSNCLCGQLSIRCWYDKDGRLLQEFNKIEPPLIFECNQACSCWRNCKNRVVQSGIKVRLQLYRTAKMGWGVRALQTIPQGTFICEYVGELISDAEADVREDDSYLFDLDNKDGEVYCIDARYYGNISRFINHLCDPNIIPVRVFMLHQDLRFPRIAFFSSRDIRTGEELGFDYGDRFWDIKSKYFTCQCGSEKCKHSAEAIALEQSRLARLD
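Enzyme 20 nM + cpd, 15 min RT; add b-H3K9 pep 500 nM / SAM 20 uM; 2 h RT; anti-H3K9me1 Ab 0.5 ug/mL + SA donor / anti-rabbit acceptor beads 20 ug/mL each, 10 min; AlphaScreen read.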
Six1-Eya2 blk – inhibitors of human Six1/Eya2 interaction; Q15475+O00167; AlphaScreen GST-Six1/His-Eya2 binding, biochemical; hits give low values; activity change, % (concentration not given with the values); hit rate 0.56% among 360,000; AID 651725; in the data active = activity change below about -65%; inconclusive = mostly about -30% to -63%; note: % is set by controls: 0 for no effect and ±100 for the full control effect
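AlphaScreen with GST-Six1 and His-Eya2 (5X mix: 250 nM and 500 nM), glutathione donor and nickel acceptor beads; buffer 50 mM Tris pH 8.0, 300 mM NaCl, 1 mM TCEP; 1 h at 37 C in the dark.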
HP1b chromo inh – inhibitors of HP1-beta chromodomain binding to methylated histone tails; P83916; AlphaScreen HP1-beta / biotin-H3K9me3 peptide binding; Potency, µM (doses to about 114 µM), without a hit: top-dose activity change, negative = inhibition, hits mostly inhibitors; hit rate 0.56% among 390,000; AID 540317; note: potency is the fitted concentration of half-maximal effect; nearly all actives have a fitted effect of over 70% in size
Target sequence (P83916 whole entry, looked up): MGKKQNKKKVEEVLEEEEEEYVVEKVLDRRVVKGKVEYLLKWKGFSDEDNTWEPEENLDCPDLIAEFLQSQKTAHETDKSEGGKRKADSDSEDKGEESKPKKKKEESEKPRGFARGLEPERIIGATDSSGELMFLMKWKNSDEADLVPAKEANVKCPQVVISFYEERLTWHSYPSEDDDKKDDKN
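HP1-beta protein (50 nM final) preincubated 30 min at room temperature with biotinylated H3(1-18)K9me3 peptide (50 nM) in PBS pH 7.4, 0.01% Tween-20, then compound added for 30 min. AlphaScreen streptavidin donor/nickel chelate acceptor beads (10 ug/mL final), 30 min dark, luminescence read.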
CtBP-E1A blk – CtBP/E1A binding inhibition. AlphaScreen GST-E1A/His-CtBP binding, 1536-well; hits give low values. activity change, % (no concentration beside the values). hit rate 0.49% among 340,000; in the data active = activity change below about -65%; inconclusive = mostly about -30% to -63%; note: % is set by controls: 0 for no effect and ±100 for the full control effect
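AlphaScreen with 125 nM GST-E1A and 125 nM His-CtBP (5X stocks) in Tris pH 8.0, 300 mM NaCl, BSA, Tween 20, TCEP. Compounds preincubated 2 h at 37 deg C, then glutathione donor/nickel acceptor beads added for 1 h at 37 deg C in dark.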
BAZ2B inh – BAZ2B (human) inhibition | Q9UIF8 | AlphaScreen BAZ2B-H3K14Ac peptide displacement | Potency, µM (top dose mostly 114 µM), without a hit: at the highest dose activity change, negative = inhibition, actives largely listed as inhibitors | hit rate 4.4% among 360,000; note: potency is the fitted concentration of half-maximal effect; % is set by controls: 0 for no effect and ±100 for the full control effect; nearly all actives have a fitted effect of over 60% in size
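In this displacement format the biotinylated H3(5-23) peptide acetylated at Lys14 serves as ligand at 50 nM, with BAZ2B at 50 nM in PBS pH 7.4 containing 0.01% Tween-20. Donor and acceptor beads are 10 ug/mL final.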
JMJD2A Tudor – inhibitors of human JMJD2A Tudor domain; O75164; AlphaScreen JMJD2A-Tudor / H3K4me3 peptide binding; Potency, µM (series often up to 114 µM), for the others: at the highest dose activity change, negative = inhibition, hits mostly inhibitors; hit rate 4.4% among 390,000; note: potency is the fitted concentration of half-maximal effect; % is set by controls: 0 for no effect and ±100 for the full control effect; nearly all actives have a fitted effect of over 50% in size
An asterisk follows results filed as active; ? = inconclusive; / = not tested or not shown; ! = repeats disagree; [ ] = dose if it differs, or a comment. Unless noted, calls come from the whole dose curve; as a rule, active = well fitted inhibition curve with a large enough effect; inconclusive = small, poorly fitted or top-dose-only effect; inactive = no such curve, though single readings can be large or run the other way.

SMILES	G9a block	Six1-Eya2 blk	HP1b chromo inh	CtBP-E1A blk	BAZ2B inh	JMJD2A Tudor
O=C(N/N=C/C=C\c1ccccc1[N+](=O)[O-])c1cccs1	17%[59 µM]	0	44%	-9	-6%	-24%
CC(C)OC(=O)C(C)Nc1n[nH]c(=S)[nH]c1=O (centres undefined)	45µM*	6	52%	19	-21%	-1%
COc1ccc(-c2cn3c(C)c(C(=O)N4CCCc5ccccc54)sc3n2)cc1	/	-4	-15%	-27	/	?
COCCNC(=O)CCn1c(=O)c2cc(OC)c(OC)cc2n(CC(=O)Nc2ccc(F)c(Cl)c2)c1=O	-1%[59 µM]	/	32%	/	-14%	-16%
COc1ccccc1NCC(=O)NNCC(=O)Nc1ccc(F)c(Cl)c1	?	12	16%	15	?	-22%
OCC[C@@H]1C[C@@H](O)[C@H](O)[C@]2(CCCc3ccccc3O2)O1	-5%	12	43%	0	-30%	-6%
Cc1nn(Cc2c(F)cccc2Cl)c(C)c1NC(=O)C1CC1	16%	9	47%	9	-5%	-10%
COCCc1nn2c(=O)cc(COC(=O)c3ccc4c(c3)OCO4)nc2s1	12%[59 µM]	/	14%	/	-28%	-24%
CC1CCCC(C)N1C(=O)C1CCCCC1 (centres undefined)	9%[59 µM]	5	34%	10	5%	-3%
Cc1ccc(C)c(CNC(=O)c2ccc3c(c2)nc2n3CCC(C)C2)c1 (centres undefined)	-12%[59 µM]	/	25%[57 µM]	/	1%	-13%
NCCOB(c1ccccc1)c1ccccc1	-17%[2.33 µM]	/	/	/	/	/
COc1ccccc1CN(Cc1cc2c(C)ccc(C)c2[nH]c1=O)Cc1nnnn1Cc1ccco1	13µM*	-6	14%	10	-33%	-22%
COc1ccccc1NS(=O)(=O)c1cc(N)ccc1N1CCCCC1	4µM*	-17	-27%	/	?	56µM*
CCOC(=O)C1CCCN(c2c(C(=O)c3ccccc3)cnc3ccc(OC)cc23)C1 (centres undefined)	56µM*	0	39%	0	?	-32%
c1csc(-c2nnc(N3CCCCCC3)c3ccccc23)c1	10µM*	-9	?	-4	?	1.3µM*
NC(=O)c1c(NC(=O)C2CCCO2)sc2c1CCCC2 (centres undefined)	3.2µM*	-2	?	-7	-29%	?
N=C1C=CC(=C(c2ccc(N)cc2)c2ccc(N)cc2)C=C1	/	-24	?	0	/	7.1µM*
CCOc1ccc(NC(=S)N(CCCN2CCCC2)Cc2cccn2Cc2ccc(Cl)cc2)cc1	40µM*	-13	5%	-10	?	?
O=C(NC(C(=O)c1ccccc1)n1cnccc1=O)c1ccccc1 (centres undefined)	/	14	57%	-1	2%	-4%
O=c1c2ccccc2sn1-c1ccc(Cl)cc1	/	-7	/	-2	/	/
NS(=O)(=O)c1ccc2nc(NC(=O)Nc3ccc(F)cc3)sc2c1	50µM*	-1	3%	-2	1%	-16%
Cc1ccccc1C1=C/C(=C(\SS/C(C(=O)c2ccc(OCC(=O)O)c(Cl)c2Cl)=C2\C=C(c3ccccc3C)SS2)C(=O)c2ccc(OCC(=O)O)c(Cl)c2Cl)SS1	/	-4	20µM*	7	/	28µM*
COc1cccc(OCCCCCN2CCOCC2)c1	-100%	2	10%	4	-3%	-14%
Brc1ccc2c(c1)OCCOCCOc1cc(Br)ccc1OCCOCCOCCO2	19%[59 µM]	-7	61%	5	-1%	3%
CCOc1ccc(Nc2nc3ccccc3n3nnnc23)cc1	-14%	-2	13%	5	34%	?
SMILES	G9a block	Six1-Eya2 blk	HP1b chromo inh	CtBP-E1A blk	BAZ2B inh	JMJD2A Tudor
Cc1cc2cc(CNS(=O)(=O)c3ccccc3)ccc2n1C	50µM*	-28	-5%	-7	?	?
O=[N+]([O-])c1ccc2nc(SCc3cn4cccnc4n3)[nH]c2c1	?	2	49%	/	-1%	9%
COc1ccc(-c2cc(C(F)F)n3ncc(C(=O)Nc4c(C)n(C)n(-c5ccccc5)c4=O)c3n2)cc1	-4%	-5	18%	/	-8%	0%[11.4 µM]
Cc1oc(=O)c(NC(=O)c2ccccc2)cc1C(N)=O	-6%	2	42%	/	-1%	-6%[11.4 µM]
COc1cccc(C=C(C#N)C(=O)c2ccccc2)c1	/	0	/	8	/	/
COCc1nnc(NC(=O)c2ccccc2[N+](=O)[O-])s1	20µM*	0	3%	12	6%	-9%
CCCC[N+](C)(C)CCC(=O)NC(C)(C)CS(=O)(=O)[O-]	?	19	?	0	50µM*	56µM*
COc1ccc(C)cc1-n1c(SCC(=O)Nc2cc(C)on2)nc2ccccc2c1=O	3%	-14	26%	8	-26%	-21%
Cc1ccc(N2CCN(CCCN3C(=O)C4CCCN4C3=O)CC2)cc1 (centres undefined)	8.9µM*	4	24%	1	?	-21%
FC(F)(F)c1ccc(CN2CCN(Cc3ccco3)CC2)cc1	50µM*	1	19%	/	-1%	-7%
Fc1ccc(CNc2ccc(N3CCN(Cc4ccccc4)CC3)cc2)cc1	13µM*	-72*	22µM*	-74*	10µM*	20µM*
Cc1ccc(-c2nc3ccc(NS(=O)(=O)c4ccccc4)cc3[nH]2)o1	?	-21	8%	13	?	-28%
OCCN1CCN(CC(O)COC(c2ccc(F)cc2)c2ccc(F)cc2)CC1 (centres undefined)	-14%	5	?	9	40µM*	7.1µM*
Cc1cc(C(F)F)nn1CC(=O)NC1C(=O)N2C(C(=O)O)=C(CSc3nnnn3C)CSC12 (centres undefined)	35µM*	-2	22%	10	56µM*	-2%
Cc1ccccc1OCCCN1CCCC1	40µM*	0	-38%	-6	-35%	3.5µM*
CN(C)C(=S)Nc1ccc2c(c1)OCO2	8.9µM*	-5	-35%	8	-22%	-3%
CCOc1cc(C2C(C(=O)OC)=C(C)NC3=C2C(=O)c2ccccc23)ccc1OC (centres undefined)	?	/	?	/	-35%	-32%
